The list is not random: actives were taken first. Their share in the collection is about 13%.
Pf growth 96h: P. falciparum growth inhibition at 96 hour, primary screen for plastid delayed-death inhibitors. P. falciparum luciferase reporter growth, 96 h. Potency, µM (doses to about 28.7 µM), usual class: inhibitors. 320,000 compounds, 6.9% hits. AID 504834
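Delayed-death screen, second-generation endpoint: infected erythrocytes, 2% hematocrit, 0.05% parasitemia final; 96 hours at 37 C, 5% CO2; luciferase detection reagent; luminescence decrease equals reduced growth.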
Pf growth 48h: P. falciparum growth inhibition at 48 hours (one generation); P. falciparum luciferase growth in erythrocytes, 48 h; AID 504832; 310,000 compounds, 5.9% hits; Potency, µM (series often up to 28.7 µM), most hits filed as inhibitors
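Here the parasites carry a stable luciferase gene and grow inside erythrocytes in Albumax-based RPMI medium with compound for one erythrocytic cycle. Activity is scored as loss of luminescent signal.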
HCV inhibitor: blocks hepatitis C virus. Potency, µM (highest dose often 41.8 µM), usual class: inhibitors. Huh7.5.1 HCVcc-Cre infection, luciferase reporter, 44 h. 340,000 compounds, 3.4% hits
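Infectious HCV cell culture screen: compound-treated cells (1,000/well, pre-plated 4 h) are infected with HCVcc-Cre at roughly 0.5 moi and grown 44 h. Infection is quantified by luciferase signal after 15 min substrate incubation at room temperature.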
HCMV antiviral: inhibitors of human cytomegalovirus; activity change, negative = inhibition, % at 57.5 µM; HFF cells, HCMV-luciferase reporter, 72 h; active compounds read low; 410,000 compounds, 4.5% hits; in the data active = activity change below about -60%; inconclusive = no clear call, values can overlap the other calls; inactive = above about -39%
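Luciferase read-out from HCMV-luciferase-infected HFFs (MOI 1 PFU/cell) 72 h post infection at 37C; compounds added after 16 h cell attachment; activity normalized between buffer-only basal and Salinomycin (10uM) inhibitor controls.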
Of the large screens only hits and unclear results are named; the others gave an inactive call. Unless noted, calls follow the shape of the dose curve; as a rule, active = well fitted inhibition curve with a large enough effect; inconclusive = small, poorly fitted or top-dose-only effect, or another doubt; inactive = no such curve, though single readings can be large or run the other way.

C[C@]12CCC3C(CC[C@H]4CCCC[C@]34C)C1CC[C@@]2(O)CNCCO (stereo partly specified)	HCV inhibitor 10µM
OCCNCCSc1ccc(Cl)cc1	none
Cc1ccc(C)c(CSc2ccc3nnc(-c4ccccn4)n3n2)c1	Pf growth 96h inconclusive, Pf growth 48h 13µM, HCV inhibitor inconclusive
O=C(COC(=O)c1ccccc1Nc1ccccc1)NCc1ccccc1Cl	Pf growth 96h 13µM
Cc1ccc(OCCCC(=O)Nc2sc3c(c2C(N)=O)CCC(C)C3)cc1 (stereo unspecified)	none (no result: Pf growth 96h, Pf growth 48h, HCV inhibitor)
COc1cc(OC)c(C2CC(=O)Nc3ccc4ccccc4c32)cc1OC (stereo unspecified)	none (no result: Pf growth 96h, Pf growth 48h, HCV inhibitor)
COc1ccc(Nc2sc(C(=O)c3ccc(Cl)cc3)c(N)c2C(=O)Nc2ccccc2OC)cc1	Pf growth 48h 10µM, HCV inhibitor inconclusive, HCMV antiviral inconclusive (no result: Pf growth 96h)
NC(=O)n1c(O)c(C(=O)c2cccs2)c2cc(Cl)ccc21	none (no result: HCV inhibitor, HCMV antiviral)
CSCCC(NS(=O)(=O)c1ccc2c(c1)oc(=O)n2C)C(=O)NC1CCN(Cc2ccccc2)CC1 (stereo unspecified)	Pf growth 96h 1.9µM
Cc1cc(C)c(NC(=O)C(=O)NCC(c2cccnc2)N2CCN(Cc3ccccc3)CC2)c(C)c1 (stereo unspecified)	none (no result: Pf growth 96h, Pf growth 48h, HCV inhibitor)
CCOC(=O)c1ccc(NC(=O)c2ccc(=O)n(Cc3cccc(C)c3)c2)cc1	none (no result: Pf growth 96h, Pf growth 48h, HCV inhibitor)
O=C(CSc1nc(-c2ccc(Cl)cc2)cs1)Nc1cccc([N+](=O)[O-])c1	Pf growth 96h inconclusive, HCV inhibitor 13µM
C#CCOCCOCCOCCNc1nc(N2CCN(C(=O)CCCCCCCCCCNC(=O)[C@H](CCCCN)n3cc(CCO)nn3)CC2)nc(N2CCN(C(=O)CCCCCCCCCCNC(=O)[C@H](CCCCN)n3cc(CCCC(=O)O)nn3)CC2)n1	Pf growth 96h inconclusive, Pf growth 48h inconclusive
CC1CCCCC1NC(=O)c1cn(C)c2ccc(S(=O)(=O)N3CCCC3)cc2c1=O (stereo unspecified)	Pf growth 48h 8.3µM
CCCOC(=O)CSc1nc(N2CCOCC2)c2c(c1C#N)CC(C)(C)OC2	Pf growth 96h 1.85µM, Pf growth 48h inconclusive
O=C(O)CCCNc1cc(N2CCN(C(=O)c3ccco3)CC2)c2noc3c2c1C(=O)c1ccccc1-3	Pf growth 96h inconclusive, Pf growth 48h inconclusive
CCc1nnc(NC(=O)[C@@H](NC(=O)c2cccc(S(=O)(=O)N(CC)CC)c2)C(C)C)s1	Pf growth 48h 1.7µM (no result: Pf growth 96h)
Oc1ccccc1-c1nnc(SCCN2CCOCC2)n1Cc1ccccc1	Pf growth 48h inconclusive, HCV inhibitor inconclusive, HCMV antiviral -64 (no result: Pf growth 96h)
CCn1c2ccccc2c2cc(NC(C)=O)ccc21	HCV inhibitor inconclusive (no result: Pf growth 48h)
CCOC(=O)c1cc(-c2ccc(C)cc2)n(CC(=O)NC2CCCCCC2)c1C	none (no result: Pf growth 96h, Pf growth 48h, HCV inhibitor)
O=C(CCC(=O)N1CCSc2ccccc21)Nc1ccc(Cl)cc1	none (no result: Pf growth 96h, Pf growth 48h, HCV inhibitor)
Cc1ncc(CO)c2c1Oc1nc(-c3ccccc3)nc(SCC(=O)N(C)c3ccccc3)c1C2	Pf growth 96h 13µM, Pf growth 48h inconclusive (no result: HCV inhibitor)
COC(=O)c1cc(C(=O)c2cc(F)ccc2O)cn2c(=O)c3c(C)c(C)sc3nc12	Pf growth 96h 2.6µM, Pf growth 48h 2.1µM, HCV inhibitor inconclusive, HCMV antiviral inconclusive
O=C(NCc1ccc(Cl)cc1)C(=O)NCC(c1ccco1)S(=O)(=O)c1cccs1 (stereo unspecified)	none (no result: Pf growth 96h, Pf growth 48h, HCV inhibitor)
C#CCOCCOCCOCCNc1nc(N2CCN(C(=O)CCCCCCCCCCNC(=O)[C@@H](CCSC)n3cc(CCO)nn3)CC2)nc(N2CCN(C(=O)CCCCCCCCCCNC(=O)[C@H](CO)n3cc(CCCCCN)nn3)CC2)n1	Pf growth 96h inconclusive, Pf growth 48h 1.04µM, HCV inhibitor inconclusive (no result: HCMV antiviral)
O=C(NCc1ccccc1)c1cccn1-c1nnc(N2CCCC2)s1	none (no result: Pf growth 96h, Pf growth 48h, HCV inhibitor)
CCn1ncc(/C=N\NC(=O)c2ccc3c(c2)c(C)c(C)n3Cc2ccccc2)c1C	Pf growth 96h inconclusive (no result: Pf growth 48h)
NS(=O)(=O)c1ccc(NC(NC(=O)c2cccnc2)C(Cl)(Cl)Cl)cc1 (stereo unspecified)	none
CC(C)N(c1ccccc1)c1ccc(NC(=O)CCl)cc1	Pf growth 96h 10µM, Pf growth 48h 10µM, HCV inhibitor inconclusive, HCMV antiviral -61
CCCCN1CCCc2cc(CN(CCCN3CCOCC3)C(=O)Nc3ccc(CC)cc3)ccc21	none (no result: Pf growth 96h, Pf growth 48h, HCV inhibitor)
COc1ccc(Nc2ncc3c(n2)CC(c2ccc(OC)cc2)CC3=O)cc1 (stereo unspecified)	Pf growth 96h 9.3µM, Pf growth 48h inconclusive, HCV inhibitor inconclusive
